The structures appear in SMILES notation. “And” between values parts separate entries of the source, which are not always exact repeats. Identical values can stand only once. About 2,400 (0.59%) of roughly 410,000 compounds were called active. Cut-off read from the data, not from the text of the source: active = max activation above about 30%; inactive = the rest. Many of the other results were omitted from the sample, so actives are more common in it than they were. Where a structure was tested more than once in an assay, its records may differ in their call.

Sequence of D(3) dopamine receptor (Homo sapiens) (P35462 whole entry, looked up): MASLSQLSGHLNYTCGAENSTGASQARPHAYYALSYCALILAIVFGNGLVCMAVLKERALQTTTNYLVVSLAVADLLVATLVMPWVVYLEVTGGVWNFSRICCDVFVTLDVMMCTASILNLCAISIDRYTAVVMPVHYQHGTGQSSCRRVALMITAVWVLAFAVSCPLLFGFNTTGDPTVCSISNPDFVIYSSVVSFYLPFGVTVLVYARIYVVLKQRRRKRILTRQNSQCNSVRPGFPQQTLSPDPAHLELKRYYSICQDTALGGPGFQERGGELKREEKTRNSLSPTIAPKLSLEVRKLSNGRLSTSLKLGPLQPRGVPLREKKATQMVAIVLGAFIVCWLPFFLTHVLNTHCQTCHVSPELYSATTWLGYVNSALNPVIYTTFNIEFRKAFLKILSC

The assay deals with D(3) dopamine receptor (Homo sapiens) (UniProt P35462). Put plainly: qHTS of D3 Dopamine Receptor Agonist: qHTS. Note: 0% is about no effect. Conditions: D3R DiscoveRx beta-arrestin cells, luminescence, 90 min; stronger effect = higher value. The gist of the method:
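Agonist mode: compounds and dopamine controls were applied to plated cells for 90 min at 37 degrees C after an overnight attachment at 1500 cells/well. Luminescent read-out followed 30 - 60 minutes at room temperature with DiscoveRx detection reagent.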
Take `CCc1ccc(CNCc2c(C(=O)O)n(Cc3ccc(F)cc3Cl)c3cc(OC)ccc23)cc1`: the max activation was -22.5% (inactive). Turning to `Cc1c(CC(=O)N2CCN(C(=O)C3COc4ccccc4O3)CC2)c(=O)oc2c(O)c(O)ccc12` (centres undefined), the max activation is 40.6% (active). Consider `CC(=O)c1ccc(NC(=O)CCc2nc(-c3ccc(C)cc3)no2)cc1`, for which the max activation is 2.51% (inactive). In the case of `CCOCCn1c(-c2ccccc2)nc2ccccc21`, the max activation was 65.4% (active). Consider `COc1ccccc1N1CCN(c2ccc(=O)n(CC(=O)NCc3ccc(OC(C)C)cc3)n2)CC1`, for which the max activation is -15.8% (inactive). As for `CCN1CCN(C(=O)c2ccc(CN(c3ccc(C)c(C)c3)S(C)(=O)=O)cc2)CC1`, the max activation is -12.8% (inactive).

As for `CCOc1ccc(Nc2nc(Cc3nnc(SCC(=O)c4ccc(C)cc4)o3)cs2)cc1`, the max activation was 22.4% (inactive).

In the case of `Cc1ccc(NC(=O)c2oc3ccc(S(=O)(=O)N4CCCCC4)cc3c2C)cc1Cl`, the max activation is -12.7% (inactive).

As for `CN(C)CCc1c[nH]c2ccc(Cn3cncn3)cc12`, the max activation is -8.71% (inactive). In the case of `COc1ccc(NC(C)=O)cc1NC(=O)CN1CCN(c2ccc(F)cc2)CC1`, the max activation was 3.91% (inactive).

Take `CCn1c(C)c(C)c2cc(C(=O)N3CCN(c4cccc(C)c4C)CC3)ccc21`: the max activation was 5.02% (inactive) and 95.9% (active). Then `COc1ccc(N)cc1NC(=O)CN1CCOCC1`, with 3.16% (inactive); and `CCc1nc2c(cnn2-c2ccc(C)cc2)c(=O)n1-c1ccc(C)cc1`, with 0.0293% (inactive).

For `CC(O)COc1ccccc1` (centres undefined), the max activation was 8.58% (inactive). As to `CCC(=O)N1N=C(c2ccc(OC)cc2)CC1c1cn(-c2ccccc2)nc1-c1cccs1` (centres undefined), the max activation is -10.2% (inactive). Then `COc1cccc(Nc2nc3ccccc3c3nncn23)c1`, with 10.1% (inactive); and `COc1ccc(-c2nc3cc(C)ccn3c2NC2CCCCC2)cc1SC1CCCCC1`, with 18.2% (inactive). Then `COc1ccc(N2CCN(S(=O)(=O)c3ccc(-c4coc(C)n4)cc3)CC2)cc1`, with 1.53% (inactive); and `CCC(=O)N1c2ccccc2CC1C(=O)N1CCN(c2ccccc2)CC1` (centres undefined), with 0.179% (inactive); and `CC(C)CCNC(=O)c1cccnc1Sc1ccccc1`, with -0.291% (inactive).

For `S=c1[nH]nc(-c2cccs2)n1/N=C/c1cn(-c2ccccc2)nc1-c1ccc(Cl)cc1`, the max activation was 44.2% (active). For `COc1ccc(CCNC(=O)CCCn2c(=O)c3ccccc3n(Cc3ccc(C)cc3)c2=O)cc1OC` the value was -1.49% (inactive); for `Cc1ccc(N(Cc2ccc(C(=O)Nc3ccccc3C(=O)NCc3ccco3)cc2)S(C)(=O)=O)cc1C`, 33.8% (active). For `O=C(CSc1nc2c(c(=O)[nH]1)CN(Cc1ccc(F)cc1)CC2)Nc1ccccc1Cl`, the max activation was 6.55% (inactive). On to `CCOC(=O)c1ccc(NC(=O)c2nc[nH]c2C(=O)NCc2ccccc2)cc1`, for which the max activation was 56.5% (active). Regarding `COC(=O)C1CC2=C(CC(C)(C)CC2=O)N(c2ccccc2)C1=O` (centres undefined), the max activation is 32.1% (active).

Consider `COc1cc(/C=C2\Oc3ccc(C#Cc4ccc(O)cc4)cc3C2=O)cc(OC)c1`, for which the max activation was 15.9% (inactive). For `c1ccc(-c2cnc(CN3CCN(c4ccccc4)CC3)o2)cc1`, the max activation is 47.7% (active).

In the case of `Cc1cc(Cl)ccc1NC(=S)N1CCC(C(N)=O)(N2CCCCC2)CC1`, the max activation is 5% (inactive).

Regarding `COc1ccc(C)cc1NC(=O)C(=O)NCCc1sc(-c2cccc(C)c2)nc1C`, the max activation was 3.11% (inactive). Then `COc1ccccc1N1CCN(c2ncnc3onc(-c4cccc(Cl)c4)c23)CC1`, with 7.08% (inactive). For `CCOc1ccc(NC(=O)C/C(C)=N/NC(=O)Cc2cccs2)cc1` the value was 5.68% (inactive); for `CC1CCN(C(=O)COC(=O)c2cc(=O)[nH]c3ccccc23)CC1`, -2.85% (inactive). As for `O=C(CSc1nnc(Cn2cnc3ccccc32)o1)c1ccccc1`, the max activation was 2.49% (inactive). For `Cc1cc(/C=C2/SC(=O)N(CC(=O)N3CCCC3)C2=O)ccc1N1CCOCC1` the value was -0.0029% (inactive). Then `Cc1ccc(CSc2oc(-c3cccs3)nc2S(=O)(=O)c2ccc(C)cc2)cc1`, with 6.03% (inactive); and `CN[C@@H]1[C@H](O[C@H]2[C@H](O[C@H]3[C@H](O)[C@@H](O)[C@H](N=C(N)N)[C@@H](O)[C@@H]3N=C(N)N)O[C@@H](C)[C@]2(O)CO)O[C@@H](CO)[C@H](O)[C@H]1O`, with 4.88% (inactive); and `Cc1cc(C)c(-c2n[nH]c3c2C(c2ccccc2F)N(CCO)C3=O)c(O)c1` (centres undefined), with -0.594% (inactive). Turning to `O=C(CC[C@H]1O[C@@H](n2ccc(=O)[nH]c2=O)[C@H](O)[C@@H]1O)N[C@H](Cc1ccccc1)C(=O)NCc1ccco1`, the max activation is 13.5% (inactive). Take `CCCC(=O)Nc1ccc(NC(=O)c2sc3ccccc3c2Cl)cc1`: the max activation is -7.19% (inactive). For the compound `CCC(=O)N1CCC(C(N)=O)(N2CCCCC2)CC1`, the max activation was 1.17% (inactive). Turning to `C/C(CC(=O)NCc1ccc(Cl)cc1)=N\NC(=O)COc1ccc(C)cc1Br`, the max activation is -14.3% (inactive). On to `CSc1nc(-c2ccco2)nn1C(=O)c1ccccc1Cl`, for which the max activation is 32.7% (active). As to `Cc1cc(OCC(=O)NCC(O)c2ccccc2)c2c(C)c(C)c(=O)oc2c1` (centres undefined), the max activation was 2.59% (inactive). For `Fc1ccc(-c2nn(-c3ccccc3Cl)c3c2cnc2ccccc23)cc1` the value was 0.11% (inactive); for `CCOc1ccccc1NC(=O)CCn1cnnn1`, 4.34% (inactive); for `COc1ccccc1C(=O)N1CCNC(=O)C1CC(=O)Nc1ccc(Cl)cc1` (centres undefined), 4.77% (inactive).

For `CC(C)(C)OC(=O)N1CCC(c2c(C(=O)N3CCN(c4cccc(Cl)c4)CC3)cnn2-c2cccc(Cl)c2)CC1`, the max activation was -9.63% (inactive). For `COC(=O)c1c(NC(=O)CCCOc2ccccc2)sc2c1CCC(C)C2` (centres undefined) the value was 4.8% (inactive); for `O=C(Cn1c(-c2cccs2)cc2ccccc21)NCCc1ccc(Cl)cc1`, -7.79% (inactive); for `CCCC(=O)Nc1ccc2oc(-c3ccc(O)c(Br)c3)nc2c1`, 6.09% (inactive). As to `COc1ccc(CCNC(=O)c2cc(=O)c3c(C)cc(C)cc3o2)cc1OC`, the max activation is 21.9% (inactive). Consider `Cc1ccccc1CN1CCC(CNC(=O)c2cc3ccc4cccnc4c3[nH]2)CC1`, for which the max activation was -21.1% (inactive). Then `CCN1CCN(C(=O)Cn2nc(C)n3c(cc4c(OC)cccc43)c2=O)CC1`, with 75.8% (active); and `O=C(O)CCC(=O)O`, with 17.7% (inactive); and `COc1ccc(OC)c2sc(N3CCN(C(=O)C4COc5ccccc5O4)CC3)nc12` (centres undefined), with -1.78% (inactive).

Consider `CCc1cccc(NC(=O)CN(C)S(=O)(=O)c2ccc3[nH]c4c(c3c2)CCCC4)c1`, for which the max activation was -8.32% (inactive). Regarding `Cc1cccc2c(=O)cc(CSc3ccccc3NC(=O)C(C)C)[nH]c12`, the max activation is 3.87% (inactive). Take `Oc1c(C(c2ccccc2Cl)N2CCOCC2)sc2nc(-c3ccco3)nn12` (centres undefined): the max activation is -18% (inactive). Take `COC(=O)c1ccc(NC(=O)CCc2c(C)nc3c(c(C)nn3-c3ccc(C)cc3)c2C)cc1`: the max activation is 4.91% (inactive).

For `CCOc1cccc(NC(=O)c2ccc(F)c(S(=O)(=O)N(CC)c3cccc(C)c3)c2)c1`, the max activation is 6.21% (inactive). For `O=C(OCc1ccccc1)c1ccc(O)cc1` the value was 3.77% (inactive); for `CC(C)c1ccc(NC(=O)CN(C)S(=O)(=O)c2ccc3c(c2)c(=O)n(C)c(=O)n3C)cc1`, 0.167% (inactive).

For the compound `COc1ccc(N(Cc2ccc(N(C)C)cc2)C(=O)c2ccc(S(C)(=O)=O)cc2)cc1`, the max activation was -1.61% (inactive). Consider `CCC(=O)N1CCc2cc(Br)cc(S(=O)(=O)NCc3ccc(Cl)cc3)c21`, for which the max activation is -15.3% (inactive).

Take `COc1cc(SC#N)ccc1N=Cc1c(C)[nH]n(-c2ccc(C)cc2)c1=O`: the max activation is 37.3% (active). Turning to `O=C(NCCN1C(=O)S/C(=C\c2cccnc2)C1=O)c1ccc(S(=O)(=O)N2CCCC2)cc1`, the max activation was 31.1% (active).

As to `CCC(C)c1ccc(O)c(/C=N/O)c1` (centres undefined), the max activation is -1.03% (inactive). Consider `O=C(CCc1cn(Cc2ccc(F)cc2)c2ccccc12)NC1CCCCC1`, for which the max activation is -6.69% (inactive). On to `CC(=O)N1CCN(c2ccccc2NC(=S)NC(=O)c2cc3ccccc3o2)CC1`, for which the max activation was -3.88% (inactive).

With `CCOC(=O)CSc1nnc(CNC(=O)c2cccs2)n1-c1cc(OC)ccc1OC`, the max activation was 6.63% (inactive). Turning to `c1ccc2cc(C3=NCCN3)ccc2c1`, the max activation is -15.2% (inactive). For `COc1ccc(OC)c(-n2nnc(-c3nc(-c4cc(OC)c(OC)c(OC)c4)no3)c2C)c1` the value was 31.2% (active); for `Cc1cccc(C)c1NC(=O)NC1=CCCN1C`, 0.916% (inactive). `Cc1ccc(N(CC(=O)NCc2ccc(Cl)cc2)S(=O)(=O)N(C)C)cc1`: the max activation is 1.16% (inactive). Consider `COc1cccc(CNC(=O)C2CCC(CNS(=O)(=O)c3cccs3)CC2)c1` (centres undefined), for which the max activation is 2.62% (inactive).

As to `COc1ccccc1C(=O)NC(CCSC)C(=O)N1CCN(C/C=C/c2ccccc2)CC1` (centres undefined), the max activation was -0.587% (inactive). Then `CCOC(=O)[C@H](CCc1ccccc1)N[C@@H](C)C(=O)N1CC2(C[C@H]1C(=O)O)SCCS2`, with -2.59% (inactive); and `Cc1ccc(C(=O)Nc2ccc(OCc3cc(=O)n4c5c(sc4n3)CCCC5)cc2)cc1`, with -4.47% (inactive).

In the case of `CC(C)c1ccc(OCC(O)CN2CCN(c3ccccn3)CC2)cc1` (centres undefined), the max activation was 42.2% (active). Take `CC(C)C1C2=C(CC(C)(C)CC2=O)ON1c1ccccc1` (centres undefined): the max activation is -2.83% (inactive). For `COc1ccc(CCNc2ncnc3c2cnn3-c2ccc(C)cc2)cc1`, the max activation was 11.8% (inactive).

As to `COc1ccc(-c2nc3c(s2)CCc2onc(-c4ccc(Br)cc4)c2-3)cc1`, the max activation is 31.5% (active). Take `O=C(Nc1cc(Br)ccc1F)c1nc[nH]c1C(=O)NCc1ccccc1`: the max activation was -7.03% (inactive). Regarding `O=S(=O)(c1ccc2nc(NCc3ccccc3Cl)ccc2c1)N1CCCCC1`, the max activation is -23.2% (inactive). With `CCC(C)[C@@H](N)C(=O)O` (some centres undefined), the max activation is 1.21% (inactive).

In the case of `CC(=O)Nc1cccc(NC(=O)CSc2cn(CC(=O)N3CCCC3)c3ccccc23)c1`, the max activation is 11.5% (inactive). Turning to `Cc1cc(C)cc(NS(=O)(=O)c2ccc(-c3cc(C)no3)s2)c1`, the max activation is -10.7% (inactive). For `COc1ccc(-c2nc3cnccn3c2NC2CCCCC2)cc1-c1cccc(Cl)c1`, the max activation was 7.25% (inactive) and 47.9% (active).

The record behind these values is PubChem BioAssay AID652048 (National Center for Advancing Translational Sciences (NCATS), 2013).
